# In the library only some 3.4% were active in any assay of this set; here they are far more common.
# PAFAH1B2 FP inh – PAFAH1B2 enzyme inhibitors, primary screen, biochemical, fluorescence polarization, human; Platelet-activating factor acetylhydrolase IB subunit alpha2 (Homo sapiens), P68402; inhibition, % at 3.39 µM; recombinant PAFAH1B2, FP-rhodamine activity probe; 1.2% of 340,000 active;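 active means inhibition above the mean of all tested compounds plus 3 SD, cut at about 24% in these data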
# Target sequence (P68402 whole entry, looked up): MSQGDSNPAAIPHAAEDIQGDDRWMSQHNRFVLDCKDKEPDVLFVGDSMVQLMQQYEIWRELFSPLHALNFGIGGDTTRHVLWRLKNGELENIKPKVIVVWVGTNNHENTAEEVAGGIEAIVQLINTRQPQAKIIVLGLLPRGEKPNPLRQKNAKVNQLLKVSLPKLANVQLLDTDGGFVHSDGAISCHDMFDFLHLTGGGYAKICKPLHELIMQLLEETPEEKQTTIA
# PP1 inh – PP1-alpha phosphatase inhibitors, primary screen, counter-screen for PP5 inhibitor project, biochemical, fluorescence, OMFP substrate, single point. Serine/threonine-protein phosphatase PP1-alpha catalytic subunit (Homo sapiens), P62136. purified PP1alpha. 0.9% of 320,000 active. inhibition, % at 6.7 µM;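 active means inhibition above the mean inhibition of all tested compounds plus 3 SD, computed separately for each screening campaign, cut at about 15% in these data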
# PP5 inh – PP5 phosphatase inhibitors, primary screen, biochemical, fluorescence. Serine/threonine-protein phosphatase 5 (Homo sapiens), P53041. purified PP5c, OMFP substrate fluorescence. inhibition, % at 6.7 µM. 0.18% of 320,000 active. AID 1987, 2009;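 active means inhibition above the campaign's mean inhibition across all tested compounds plus 3 SD, cut at about 9.5% in these data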
# PAFAH2 inh – PAFAH2 enzyme inhibitors, primary screen, biochemical, fluorescence polarization, human; Platelet-activating factor acetylhydrolase 2, cytoplasmic (Homo sapiens), Q99487; recombinant PAFAH2, FP-rhodamine activity probe; inhibition, % at 3.39 µM; 0.99% of 340,000 active; AID 492956, 2010;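 active means inhibition above the mean over all tested compounds plus 3 SD, cut at about 30% in these data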;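 further: inhibitors block probe labeling of enzyme so polarization drops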
# pPAFAH inh – pPAFAH enzyme inhibitors, primary screen, biochemical, fluorescence polarization, human. 1.5% of 330,000 active. recombinant pPAFAH, FP-rhodamine probe fluorescence polarization. AID 463082, 2010. inhibition, % at 3.39 µM;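 active means inhibition above the mean inhibition across the screen plus 3 SD, cut at about 25% in these data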;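 further: inhibitors block binding of the rhodamine activity-based probe so polarization drops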
# PAFAH1B3 inh – PAFAH1B3 enzyme inhibitors, primary screen, biochemical, fluorescence polarization, human; inhibition, % at 3.39 µM; recombinant PAFAH1B3, FP-rhodamine probe; Platelet-activating factor acetylhydrolase IB subunit alpha1 (Homo sapiens), Q15102; AID 492972, 2010; 0.28% of 340,000 active;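 active means inhibition above the screen-wide average of all tested compounds plus 3 SD, cut at about 25% in these data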
# Target sequence (Q15102 whole entry, looked up): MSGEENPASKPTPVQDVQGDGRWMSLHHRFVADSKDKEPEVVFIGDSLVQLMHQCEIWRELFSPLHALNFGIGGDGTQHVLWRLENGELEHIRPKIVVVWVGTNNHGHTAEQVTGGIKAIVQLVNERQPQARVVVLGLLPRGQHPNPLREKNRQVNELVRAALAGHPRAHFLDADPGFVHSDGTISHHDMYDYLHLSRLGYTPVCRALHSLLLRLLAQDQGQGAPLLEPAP
# A number is an active result; i = inactive; nt = no result given.
SMILES,PAFAH1B2 FP inh,PP1 inh,PP5 inh,PAFAH2 inh,pPAFAH inh,PAFAH1B3 inh
O=C(COc1ccccc1)Nc1nnc(-c2ccc(Cl)cc2)o1,i,17,i,i,i,i
O=C(CCNS(=O)(=O)c1ccc(Cl)cc1)OCC(=O)N1CCN(C(=O)c2ccco2)CC1,i,i,i,i,i,i
O=S(=O)(c1ccc(SCc2ccc(Cl)cc2)nc1)N1CCCC1,26,i,i,i,i,i
Oc1c(C(Nc2nccs2)c2ccc(C(F)(F)F)cc2)ccc2cccnc12 (stereo not drawn),i,nt,nt,i,nt,i
Oc1ccc(Cl)cc1N=Cc1sc2ccccc2c1Cl,i,i,i,i,i,i
COC(=O)COc1cccc(/C=N/NC(=O)CCSc2ccccc2)c1,i,i,i,i,i,i
O=c1[nH]c2ccc(S(=O)(=O)Nc3ccc(Cl)cc3)cc2o1,54,nt,nt,i,nt,i
CCOc1ccccc1C(=O)OCC(=O)Nc1nnc(-c2ccccc2)o1,i,i,i,i,i,i
O=C(Nc1ccc(OC(F)F)cc1)c1cc(S(=O)(=O)N2CCCCC2)ccc1N1CCOCC1,i,i,i,i,i,i
CCC(C)(C)C1CCC2(CC1)NC(=O)N(CC(=O)NCCc1ccc(OC)c(OC)c1)C2=O (stereo not drawn),25,i,i,i,i,i
Nc1nc2nc(SCC(=O)N3CCCc4ccccc43)[nH]c2c(=O)[nH]1,nt,15,i,nt,i,nt
O=C(O)c1cccc2c1C(=O)c1ccccc1C2=O,i,i,i,i,i,i
COC(=O)CNc1c(-c2ccccc2)nc2ccc(Br)cn12,i,i,i,i,i,i
O=C(O)c1cccc(N/N=C(\N=Nc2ccccc2)c2ccccc2)c1,i,i,i,i,25,i
CCOc1cc2[nH]c(=O)n(CCCC(=O)NCc3ccc(OC)cc3)c(=O)c2cc1OCC,32,i,i,i,i,i
Cc1ccccc1OCCn1cc(C(=O)O)c2ccccc21,24.4,i,i,i,i,i
Cc1ccc(C)n1NC(=O)c1ccccc1O,i,i,i,i,32,i
COCCn1c(SCc2nc3scc(-c4ccc(Cl)cc4)c3c(=O)[nH]2)nnc1-c1cccc(C)c1,i,15.8,i,i,i,i
Cc1cnc(NC(=O)CCCSc2nc3ccccc3s2)s1,i,i,i,i,i,i
CCSc1n[nH]c2nc3c(c(=O)n12)C1(CCCCC1)Cc1ccccc1-3,82,i,i,58,i,i
CCN(CC)C(=O)c1c[nH]c2ccc(S(=O)(=O)Nc3cc(C)cc(C)c3)cc2c1=O,i,i,i,i,29,i
CC(=O)c1ccc(NC(=S)NC2CCCC(C)C2C)cc1 (stereo not drawn),i,i,i,i,34,i
O=C(NCCCN1CCCC1=O)c1cccc(S(=O)(=O)Nc2ccc(F)cc2)c1,i,i,i,i,34,i
O=C1CC(=C2c3ccccc3-c3ccccc32)C(=O)N1CCN1CCN(c2cccc(Cl)c2)CC1,i,16,i,i,26,i
Cc1ccc(C(=O)C2=C(O)C(=O)N(Cc3ccco3)C2c2cccc(Br)c2)o1 (stereo not drawn),i,22,i,i,i,i
SMILES,PAFAH1B2 FP inh,PP1 inh,PP5 inh,PAFAH2 inh,pPAFAH inh,PAFAH1B3 inh
CC(/C=C1\SC(=S)N(NS(=O)(=O)c2ccc(C)cc2)C1=O)=C\c1ccccc1,28,16,i,i,i,i
COCCCNC(=O)C[C@H]1C[C@H](C(=O)N2CCOCC2)[C@@]2(C)c3[nH]c4cc(-c5ccco5)ccc4c3CCN2C1=O,i,nt,nt,i,i,i
N#C/C(=N\Nc1ccc(S(=O)(=O)N2CCOCC2)cc1)C(N)=S,i,i,i,i,i,i
Cc1c(Cc2ccccc2)c(=O)oc2c(C)c(OCC(=O)N[C@@H](Cc3ccccc3)C(=O)O)ccc12,i,i,i,i,33,i
CCCOc1ccccc1-n1sc2c(c1=S)-c1cc(OC)cc3c1N(C(=O)C3=O)C2(C)C,i,17,i,i,i,i
O=C(CSc1nnc(-c2cccnc2)n1Cc1ccccc1)NCc1ccco1,i,i,i,i,i,i
C(#Cc1ccccc1)CN1CCN(c2ccccn2)CC1,i,i,i,i,i,i

# Screening data (PubChem BioAssay)
